An excerpt weighted towards active compounds, which were near 3.6% of everything screened.
LMP1 NFkB inh = Epstein-Barr LMP1 NF-kappaB reporter inhibition. inhibition, % at 12.5 µM. AID 504558. 350,000 compounds, 0.69% hits. LMP1-induced NF-kappaB luciferase reporter cells, luminescence; in the data active = inhibition above about 41%; inconclusive = no clear call, values can overlap the other calls;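 also: 0% = neutral control wells and 100% = reference inhibitor control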
HSF1 inhib = HSF1 inhibition. NIH3T3-HGL HSE-luciferase, MG132-induced, luminescence 8 h; stronger effect = lower value. activity change, negative = inhibition, % at 7.5 µM (by protocol). 300,000 compounds, 0.77% hits. AID 2098;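 active = more than half of replicate wells show activity change below -50%, luminescence cut by over half; inconclusive = some wells, but at most half, below -50%; inactive = no replicate well below -50%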;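 also: luciferase reports HSF-1 transcriptional activity via heat shock element; 0% = median of DMSO wells and -100% = zero luminescence signal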
TWEAK Fn14 block = inhibitors of TWEAK-Fn14 interaction signaling; TWEAK-stimulated Fn14 reporter cells, luciferase luminescence, 8 h; inhibition, % at 10 µM; AID 1159606; 360,000 compounds, 2% hits; in the data active = inhibition above about 50%
HSF1 activator = increases HSF-1 driven luciferase reporter signal | 300,000 compounds, 1.7% hits | NIH3T3-HGL HSF-1 luciferase reporter, MG132, 8 h; 100% = twice DMSO control signal | AID 504408 | activation, % at 9 µM;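 active = mean replicate activation of at least 50% with a set share of replicates each reaching 50%; inconclusive = only one of those two conditions met; inactive = mean below 50% and too few replicates reaching it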;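 also: 0% = median of the neutral control wells and 100% = twice that signal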
TROY signal inh = inhibitors of TROY-dependent NF-kB signaling; Q293 LMP1-TROYcd NF-kB luciferase reporter, 4 h; inhibition, % at 10 µM; 360,000 compounds, 0.98% hits; AID 1347056;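 active = compounds whose plate-normalised and pattern-corrected inhibition of the luciferase reporter signal at the single screening dose is 50% or more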
LGR2 inh = Drosophila LGR2 receptor signaling inhibition | HEK293 LGR2, CRE-luciferase, bursicon-stimulated, 4 h | inhibition, % at 9.99 µM | 380,000 compounds, 0.35% hits;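 active = drop in luminescence signal, shown as inhibition above about 50% in the replicate tests, limit read from the data, passing the limit was not always enough; inconclusive = probably only some replicates passing the limit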;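 also: agonist challenge used bursicon conditioned medium at about half maximal strength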
Active calls of the source: *; ? = inconclusive; · = no result shown.

SMILES	LMP1 NFkB inh	HSF1 inhib	TWEAK Fn14 block	HSF1 activator	TROY signal inh	LGR2 inh
O=C(Nc1ccccc1O)c1csc2c1CCCC2	-31	39	-9	93*	-48	-140
CCCCc1ccc(NC(=S)NCc2ccc(OC)cc2)cc1	-2	8	-18	51*	-4	-6
CCN(CC)c1ccc(-c2nn3c(-c4n[nH]c5c4CCC5)nnc3s2)cc1	3	-7	41	-3	52*	·
O=[N+]([O-])c1ccc(C(O)CSC(=S)N2CCCCC2)cc1 (stereo unspecified)	-16	34	-21	70*	-40	-101
C=C1C(=O)O[C@H]2[C@H]1[C@H](OC(=O)/C(C)=C\C)C[C@]1(CO1)[C@@H]1[C@H](OC(C)=O)C=C(C)[C@]21O	-7	14	16	14	11	6
CCn1cc(C(=O)NN)c(=O)c2cc(F)c(N3CCCCC3)cc21	5	4	0	2	-7	-2
C/C=C/c1ccc2c(c1)O[C@H](CN(C)C(=O)C1CCOCC1)[C@@H](C)CN([C@@H](C)CO)S2(=O)=O	·	·	·	·	·	0
CO[C@H]1CN(C)C(=O)c2cc(NC(=O)c3ccccc3)ccc2OC[C@@H](C)N(C(C)=O)C[C@H]1C	·	·	·	·	·	-5
O=c1cc(-c2ccccc2)oc2ccc(Br)cc12	-9	·	-19	·	-39	6
CCc1ccc2c(c1)C(=O)CCC2	22	·	19	·	-7	-18
O=C(O)Cc1sc(Nc2ccc(Cl)cc2)nc1-c1cccs1	51*	27	·	38	·	-62
Cc1ccc(S(=O)(=O)N2C[C@@H]3c4ccccc4N(S(=O)(=O)c4ccc(C)cc4)[C@@H]3[C@@H](C)C2CC(=O)c2ccccc2)cc1 (stereo partly specified)	-5	·	-13	·	-1	8
O=C(NCc1cccs1)c1ccc([N+](=O)[O-])cc1Cl	5	-70*	-7	-73	-7	-11
Cc1noc(C)c1S(=O)(=O)Nc1ccc2c(c1)C(=O)N([C@@H](C)CO)C[C@@H](C)[C@H](CN(C)Cc1ccc(C(=O)O)cc1)O2	·	·	·	·	·	-7
O=C(Nc1ccc2nc(C3CC3)n(Cc3ccc(F)cc3)c(=O)c2c1)c1ccco1	-2	20	11	-6	-12	·
O=c1[nH]c(COc2ccc(Br)cc2Cl)nc2ccccc12	-16	50	-15	90*	-38	-25
Cc1cccc(C)c1N1CCN(C(c2cc3ccccc3o2)c2nnnn2C(C)(C)C)CC1 (stereo unspecified)	·	·	53*	·	27	·
OCCOCCN1CCN(C2=Nc3ccccc3Sc3ccccc32)CC1	-4	-4	-13	-18	-4	5
CS(=O)(=O)N(CC(=O)NN=C1CCCCCC1)c1ccc(Oc2ccccc2)cc1	4	-1	-14	12	2	-17
CN(C)Cc1c(C(C)(C)O)[nH]c2ccc(C(F)(F)F)cc12	4	·	-15	·	-4	-12
COc1ccc(C(=O)c2c(C(F)(F)F)oc3c2C(=O)c2ccccc2C3=O)cc1	85*	-94*	71*	-94	35	·
CN1CCN(C(=O)C[C@H]2CC[C@H]3[C@@H](COC[C@H](O)CN3C(=O)Nc3ccc(F)cc3)O2)CC1	·	·	·	·	·	-15
CCc1ccc(-c2nc(CSCC(=O)N3CCN(c4ncccn4)CC3)c(C)o2)cc1	8	-16	51*	-9	79*	4
O=C(COC(=O)c1ccccc1C(=O)c1ccc(Cl)c([N+](=O)[O-])c1)NC1CCCCCC1	87*	-3	98*	0	78*	·
CCN(CCCNC(=O)CCc1nc(-c2ccc(OC)cc2)no1)c1cccc(C)c1	0	39	15	62*	10	·
SMILES	LMP1 NFkB inh	HSF1 inhib	TWEAK Fn14 block	HSF1 activator	TROY signal inh	LGR2 inh
O=C(NCCc1ccc(Cl)cc1)c1ccc(S(=O)(=O)N2CCCC2)cc1	-11	2	-5	1	-3	-10
COc1ccccc1[C@]1(C)ON(c2ccccc2C(F)(F)F)C1=O	73*	·	16	·	-3	37
CC(C)c1cn(CC[C@@H]2CC[C@@H](NC(=O)C3CCOCC3)[C@@H](CO)O2)nn1	·	·	·	·	·	5
CN1CCN(c2ccc(NC(=O)c3ccco3)cc2Cl)CC1	60*	-22	39	-24	50*	7
C(=N\Nc1nc2ccccc2[nH]1)/c1ccc2c(c1)OCO2	-40	444	-11	492*	-13	-131
CC1=C(/C=C/C(=O)O)C(C)(C)CCC1	-3	28	-1	65*	4	·
CCOc1ccc(-c2ccc(C=O)o2)c([N+](=O)[O-])c1	10	84	-4	109*	-4	-6
COc1cccc2c1C(=O)c1c(O)c3c(c(O)c1C2=O)C[C@@](O)(C(=O)CO)C[C@@H]3O[C@H]1C[C@H](N)[C@@H](O)[C@H](C)O1	76*	-75*	88*	-72	-3	·
NC(=O)N/N=C/c1c(Sc2nnnn2-c2ccccc2)nc2ccccn2c1=O	17	3	96*	26	-6	?
Cc1c(Cl)c(C(=O)NC2CCCC2)nn1C	-8	17	-6	61*	3	·
CO[C@@H]1CN(C)C(=O)c2cc(NC(=O)Nc3cccc(Cl)c3)ccc2OC[C@@H](C)NC[C@@H]1C	·	·	·	·	·	-5
N#C/C(=C\c1ccc(OCc2ccc(Cl)cc2)cc1)C(=O)Nc1cccc(C(=O)O)c1	5	64	14	120*	-34	-54
O=C(CC1CCCCC1)NCc1ccccn1	-6	-90*	-11	-92	-13	·
CN(C)S(=O)(=O)N(CC(=O)Nc1ccccc1F)c1ccccc1	-5	-2	-17	5	10	·
O=[N+]([O-])c1ccc(O)c(C=NN2CCCCC2)c1	0	·	-20	·	-15	-7
CC1C(=O)CCC1(C(=O)O)c1ccccc1 (stereo unspecified)	6	-7	98*	-3	-3	0
O=C(NCc1ccccc1)c1ccc2c(c1)OCCO2	-11	14	11	16	·	·
C[C@@H]1CN([C@@H](C)CO)C(=O)c2cccc(NC(=O)c3nc4ccccc4s3)c2O[C@H]1CN(C)S(C)(=O)=O	·	·	·	·	·	0
c1ccc(-n2cc(CN3CCCC3)c(-c3ccc4c(c3)OCO4)n2)cc1	-5	37	-11	55*	-17	7
COc1cc(NC(=O)CSc2nnnn2-c2ccccc2)cc(OC)c1OC	-6	-64*	-10	-73	-12	·
CCCc1nc2sc3c(c2c(=O)n1NC(=O)c1ccco1)CC(C)(C)OC3	-5	0	-7	0	-37	·
COc1ccc(/C=C2\CCC(C3CCCC3)C2=O)cc1 (stereo unspecified)	-32	12	49	23	27	-54
CCOC(=O)c1c(C)[nH]c(C(=O)N/N=C\c2ccccc2O)c1C	52*	-10	12	0	-34	-34

Screening data deposited in PubChem BioAssay by several laboratories.
